Shown are actives, neighbours in structure and some others; about 2.5% of the full set was active somewhere.
Cruzain inh noDet – blocks cruzain activity in detergent-free assay; P25779; purified cruzain, Z-FR-AMC fluorescence, no detergent; Potency, µM, without a hit: max response, negative = inhibition, hits mostly inhibitors; 200,000 tested, 2.3% active;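 note: plate controls were enzyme without inhibitor for no effect and buffer without enzyme for full effect; nearly all actives have a fitted effect of over 40% in size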
Target sequence (P25779 123-467 limits assumed): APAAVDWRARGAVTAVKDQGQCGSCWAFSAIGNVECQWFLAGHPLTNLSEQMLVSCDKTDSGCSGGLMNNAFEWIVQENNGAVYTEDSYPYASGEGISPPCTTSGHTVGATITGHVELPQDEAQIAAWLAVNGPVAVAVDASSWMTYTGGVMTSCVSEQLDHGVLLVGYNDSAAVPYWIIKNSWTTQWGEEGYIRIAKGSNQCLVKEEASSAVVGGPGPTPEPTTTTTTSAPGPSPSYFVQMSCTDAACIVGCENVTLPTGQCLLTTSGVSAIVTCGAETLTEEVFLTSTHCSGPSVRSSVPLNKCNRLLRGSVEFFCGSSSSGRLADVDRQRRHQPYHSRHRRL
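Purified cruzain at 1.5 nM, pre-incubated 15 min with compound at room temperature in 100 mM sodium acetate pH 5.5, 5 mM DTT, 0.00005% Triton X-100. Reaction started with 2 uM Z-FR-AMC; AMC fluorescence increase over 60 s gives rate.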
Cruzain Triton – cruzain (T. cruzi) inhibition with detergent | AID 1478 | purified cruzain, Z-FR-AMC fluorescence, 0.01% Triton | Potency, µM, without a hit: max response, negative = inhibition, hits mostly inhibitors | 200,000 tested, 0.43% active | P25779;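 note: plate controls were neutral wells for no effect and buffer without enzyme for full effect; nearly all actives have a fitted effect of over 40% in size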
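Sodium acetate buffer (100 mM, pH 5.5) containing 5 mM DTT and 0.01% Triton X-100 hosted 1.5 nM cruzain and test compound for 15 min at room temperature. Cleavage of 2 uM Z-FR-AMC was then tracked by fluorescence.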
* hit, by the source's call; u = inconclusive. Calls come from the whole dose curve; as a rule, active = well fitted curve in the direction sought with a large enough effect; inconclusive = small, poorly fitted or top-dose-only effect, or another doubt; inactive = no such curve, though single readings can be large; an effect the other way counts as inactive or inconclusive. Potency is the fitted concentration of half-maximal effect.

SMILES	Cruzain inh noDet	Cruzain Triton
O=C1OCCN1C(=O)[C@H]1[C@H](c2ccc([N+](=O)[O-])cc2)C(c2ccc(F)cc2)=NN1c1ccccc1	u	4%
Cc1ccc(OCC(=O)Nc2ccc(S(=O)(=O)N(Cc3ccccc3)c3ccccc3)cc2)cc1	7.9µM*	2%
COCCn1c(=O)c(-c2cccc(C#N)c2)nc2cnc(OCc3ccccc3)nc21	1%	2%
O=C(CN1CCN(c2nc(-c3ccccc3)cs2)CC1)Nc1ccc2c(c1)OCO2	25µM*	2%
CC(C)c1ccc(N2C(=O)CC(Sc3ncn[nH]3)C2=O)cc1 (configuration not stated)	4µM*	4%
Cc1ccc(OCC(=O)Nc2ccc(OCc3cc(=O)n4cccc(C)c4n3)cc2)cc1C	-4%	2%
COc1ccc(C(Cl)=C(c2ccc(OC)cc2)c2ccc(OC)cc2)cc1	20µM*	-5%
CCOc1cc(/C=N/NC(=O)C(C)Sc2ccccn2)ccc1O (configuration not stated)	2%	-3%
NC(=O)Cn1c(=O)n(Cc2ccco2)c(=O)c2c3c(sc21)CCCCC3	7%	-3%
CN(Cc1ccc(F)cc1)S(=O)(=O)c1nnc(NC(=O)c2ccccc2)s1	u	-1%
N#CC(C(=O)Nc1ccccc1)=C1Nc2ccccc2N1	-8%	-4%
Cc1cc(-c2cccs2)c2c(N)c(C(=O)c3ccc4c(c3)OCO4)sc2n1	25µM*	-6%
O=C(C[n+]1ccc2ccccc2c1)c1ccc2ccc3ccccc3c2c1	3.2µM*	-3%
COC(=O)c1ccc(/C=C(\C#N)c2nc3ccccc3s2)cc1	12%	3%
Cc1c(-c2cccc(NC(=O)Nc3ccccc3)c2)nc2ncccn12	18%	-6%
CN(C)c1cccc2c(C=C(C#N)C#N)ccc(N(C)C)c12	20µM*	20µM*
Cc1ccc2c(=O)c(C(=O)c3ccccc3)cn(CC(=O)NCc3ccccc3)c2n1	-2%	0%
CCOC(=O)C1C(C)=C(Nc2ccc(OC)cc2)C(=O)N1c1ccc(OC)cc1 (configuration not stated)	13µM*	-2%
O=C(O)[C@H]1[O][Sb][O][C@@H](C(=O)O)C1O (some centres not stated)	3%	6%
Cc1ccccc1-c1noc(-c2ccc(N3CCN(C)CC3)c([N+](=O)[O-])c2)n1	u	-4%
COc1ccc(CNC(=O)c2ccc3c(c2)N(Cc2cccc(Cl)c2)C(=O)c2ccccc2S3)c(OC)c1	13µM*	0%
CCCCC[C@H](O)/C=C/C=C\C/C=C\CCCCC(=O)O	-1%	2%
COc1ccc2c(c1)Cc1sc(NC(=O)c3cccc(Cl)c3)nc1-2	9%	0%
O=C(CSc1nc2c([nH]c3ccccc32)c(=O)n1-c1ccccc1F)Nc1cccc(Cl)c1	13µM*	0%
Cc1ccc(NC(=O)CCNS(=O)(=O)c2ccc3c(c2)CCN3C(=O)C2CC2)c(Cl)c1	-6%	-1%
SMILES	Cruzain inh noDet	Cruzain Triton
O=S1(=O)c2ccccc2N(Cc2ccc(Cl)cc2)c2ccccc21	21%	-2%
COc1ccc(C2CC(=O)c3c([nH]c(C(=O)OCc4ccccc4)c3C)C2)cc1OC (configuration not stated)	5%	-2%
C/C(N=NC(=[SH+])SCc1ccccc1)=C1\C=CC=CN1.[Cl][Cu]	-8%	5%
COc1cccc(-c2nc(N3CCN(C)CC3)c3ccccc3n2)c1	-8%	1%
O=C(N/N=C/C(Br)=C/c1ccccc1)c1n[nH]c2c1CCC2	16µM*	-7%
COc1ccc(/C=C2/C(=O)N(c3nc4ccccc4s3)N=C2CSc2ccc(Cl)cc2)cc1	3.2µM*	-8%
CC1=C(C(=O)OCc2ccc3c(c2)OCO3)C(c2ccccc2OCc2ccccc2)NC(=O)N1 (configuration not stated)	16µM*	-1%
Cc1ccc(/C=C2/SC(=S)N(CCC(=O)N3CCN(c4ccccc4)CC3)C2=O)cc1	-8%	1%
CC1=CSC2=NC(=O)/C(=C\c3cccn3-c3ccccc3)C(=N)N12	13µM*	-10%
Cc1c(C(=O)OCc2ccccc2)[nH]c2c1C(=O)CC(c1ccc(Cl)cc1)C2 (configuration not stated)	7.9µM*	0%
Cc1cccc(CCNc2ncnc3onc(-c4ccc(Cl)cc4)c23)c1	-11%	-6%
COc1ccc(Cn2c(O)c(C=Nc3ccc(C)cc3)c3ccccc3c2=O)cc1	13µM*	0%
Cc1ccc2nc(SCc3nnc(-c4ccccc4Br)o3)[nH]c2c1	20µM*	-30%
O=C(COC(=O)CNC(=O)c1cccc(F)c1)NCCC1=CCCCC1	13µM*	16µM*
COc1ccc(C(=O)N(Cc2ccc(C(C)C)cc2)C2CCS(=O)(=O)C2)cc1 (configuration not stated)	u	-5%
COc1ccc(Cl)cc1NC(=O)Cn1nnc2sc3c(c2c1=O)CCC(C(C)(C)C)C3 (configuration not stated)	6%	0%
COc1cc(NCCCCCCCN)c2ncccc2c1	16µM*	-8%
CC(C)(C)OC(=O)[C@H](C1N[C@@H](C(=O)O)C(C)(C)S1)N1C(=O)c2ccccc2C1=O (some centres not stated)	22%	4%
Cc1ccc(NC(=O)CC2SC(=NCC3CCCO3)NC2=O)cc1Cl (configuration not stated)	-5%	1%
CC(C)Oc1ccc(/C=N/NC(=O)C(CSCc2ccccc2)NC(=O)c2ccc([N+](=O)[O-])cc2)cc1 (configuration not stated)	20µM*	-3%
Cc1cc(C2(c3cc(C)c(O)cc3C)OS(=O)(=O)c3ccccc32)c(C)cc1O	8%	-8%
Cc1cc(C)cc(-n2cnc3cc(C(=O)NC4CCCCCC4)ccc32)c1	6%	-1%
Cc1ccc(S(=O)(=O)N(CC(=O)Nc2cccc([N+](=O)[O-])c2)C2CCCCC2)cc1	4%	-5%
CN1CCC[C@@H]1c1cccnc1.O=C(O)c1ccccc1O.O=C([OH2+])c1ccccc1O.O=C([OH2+])c1ccccc1O.O=C([OH2+])c1ccccc1O.[Cu]	14%	-1%
COc1cc(/C=N/NC(N)=S)cc(Br)c1OCc1ccccc1F	0.2µM*	0.56µM*
SMILES	Cruzain inh noDet	Cruzain Triton
CCC/C=C(\CCC)C(NC(=O)C(C)(C)C)c1ccc(C(=O)OC)cc1 (configuration not stated)	3%	-3%
O=C(c1cc(F)cc(F)c1)N1CCC(c2nc(-c3ccc(S(=O)(=O)N4CCCC4)cc3)no2)CC1	2%	2%
COc1cccc(-c2ccc3ncnc(N(C)C)c3c2)c1	-12%	-4%
Cc1ccccc1CNC(=O)CCCn1c(=O)c2cccn2c2ccccc21	2%	-4%
COc1ccc(-c2cc(-c3ccccc3)c(C#N)c(SCC(O)CS(=O)(=O)Cc3ccc(Cl)cc3)n2)cc1 (configuration not stated)	u	7%
COc1ccccc1NC(=O)CCC(=O)c1ccc(-c2ccccc2)cc1	-3%	-7%
COc1cc(C(=O)N2CCc3c([nH]c4ccccc34)C2c2ccccc2)cc(OC)c1OC (configuration not stated)	u	-4%
COc1cc(OC)cc(C(=O)Nc2ccc3c(c2)N(C2CCCC2)C(=O)c2ccccc2S3)c1	7%	4%
COc1cc(NC(=S)NCCC(c2ccccc2)c2ccccc2)cc(OC)c1	32µM*	-10%
CCC(=O)OC1(C)C(=O)C=C2C=C(CCCNC(=O)OC(C)(C)C)OC=C2C1=O (configuration not stated)	2%	-3%
CC(C)(CNC(=O)C1CCCC1)CNC(=O)C1CCCC1	-6%	-1%
CN(Cc1ccc(F)cc1)S(=O)(=O)c1nnc(NC(=O)c2ccc(F)cc2)s1	16µM*	-3%
Cc1ccc(-n2nc(CO)c(C(=O)NCCC(C)C)n2)cc1C	-14%	-3%

Screening results from PubChem.
